Assay outcomes deposited in PubChem by National Center for Advancing Translational Sciences (NCATS).
CtBP-E1A inh: qHTS Assay for Inhibitors of the CtBP/E1A Interaction; AlphaScreen GST-E1A/His-CtBP binding, 1536-well; stronger effect = lower value; activity change, % (no concentration beside the values); 340,000 tested, 0.49% active; AID 651724, 2012
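In 5 uL wells, 23 nL compound meets equimolar GST-E1A and His-CtBP (5X stock 125 nM each) for 2 h, 37 °C. Beads (5X, 50 ug/mL) then 1 h, 37 °C, dark.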
pAkt inh: HTS Assay for Inhibitors of Akt Phophorylation: Primary Screen | activity change, % for hits at 50 µM | AID 651550, 2012 | 360,000 tested, 0.32% active | Neuro2A IGF-stimulated pAkt S473 HTRF, 20 min; stronger effect = lower value; in the data active = activity change below about -80%; inconclusive = mostly about -51% to -80%
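Neuro2A cells (4,500/well, DMEM with 0.5% FBS) were treated with compound at a single 50 µM final concentration, stimulated with 6 nM IGF for 20 min at 37 °C, and lysed. Phospho-Akt Ser473 was read by HTRF as 665/615 ratio ×10^4.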
Six1-Eya2 inh: qHTS Assay for Inhibitors of the Six1/Eya2 Interaction; Homeobox protein SIX1 (Homo sapiens) + Protein phosphatase EYA2 (Homo sapiens), …; AlphaScreen GST-Six1/His-Eya2 binding, biochemical; stronger effect = lower value; activity change, % (test concentration not listed); 360,000 tested, 0.56% active; AID 651725, 2012
Target sequence (O00167 whole entry, looked up): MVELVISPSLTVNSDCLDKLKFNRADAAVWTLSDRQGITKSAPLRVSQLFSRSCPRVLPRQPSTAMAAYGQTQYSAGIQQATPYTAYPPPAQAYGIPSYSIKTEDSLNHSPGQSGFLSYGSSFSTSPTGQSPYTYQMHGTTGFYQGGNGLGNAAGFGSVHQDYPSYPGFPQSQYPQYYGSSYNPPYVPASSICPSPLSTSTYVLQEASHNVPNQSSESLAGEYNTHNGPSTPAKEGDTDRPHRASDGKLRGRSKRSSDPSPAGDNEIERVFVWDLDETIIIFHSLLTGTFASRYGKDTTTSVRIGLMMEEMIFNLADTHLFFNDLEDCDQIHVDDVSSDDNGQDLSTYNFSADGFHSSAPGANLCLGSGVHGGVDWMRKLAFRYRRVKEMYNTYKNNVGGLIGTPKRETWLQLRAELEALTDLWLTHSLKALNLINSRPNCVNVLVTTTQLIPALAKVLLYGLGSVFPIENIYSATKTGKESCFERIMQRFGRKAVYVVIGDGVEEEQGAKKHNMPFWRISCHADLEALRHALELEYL
Target sequence (Q15475 whole entry, looked up): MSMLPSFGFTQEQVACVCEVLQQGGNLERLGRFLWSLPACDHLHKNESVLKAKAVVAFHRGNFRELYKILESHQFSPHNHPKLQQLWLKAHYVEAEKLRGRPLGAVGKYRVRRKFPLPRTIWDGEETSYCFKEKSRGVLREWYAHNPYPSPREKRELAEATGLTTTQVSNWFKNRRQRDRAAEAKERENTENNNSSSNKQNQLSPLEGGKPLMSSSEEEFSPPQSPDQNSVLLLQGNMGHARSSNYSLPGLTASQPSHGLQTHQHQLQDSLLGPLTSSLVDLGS
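AlphaScreen with GST-Six1 and His-Eya2 (5X mix: 250 nM and 500 nM), glutathione donor and nickel acceptor beads; buffer 50 mM Tris pH 8.0, 300 mM NaCl, 1 mM TCEP; 1 h at 37 C in the dark.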
CCT chaperon mod: High-Throughput Screening for Modulators of Cytosolic Chaperonin Activity. purified chaperonin ATPase assay, HTRF ADP detection, 30 min. activity change, % (no concentration beside the values), hits read low. 360,000 tested, 0.3% active; in the data active = activity change below about -30%
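ATPase activity: ADP formed was measured by HTRF Transcreener (665/615 nm ratio) after 30 min at 37 deg C with 10 uM ATP. Compounds screened at one 76 uM concentration against 40 or 20 nM TRiC in Tris pH 7.4/KCl/MgCl2/DTT buffer.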
Starred values were filed as active, the others as inactive. Only some compounds are listed: those with a hit (about 1.2% of all), similar ones and a draw of the others. Cut-off read from the data, not from the text of the source, unless noted: active = activity change below about -65%; inconclusive = mostly about -30% to -63%; inactive = weaker than that. % is set by controls: 0 for no effect and ±100 for the full control effect.

What do the screens show for `CC(Oc1ccccc1)C(=O)NCc1cccnc1` (stereo not given)?
CtBP-E1A inh: -11; pAkt inh: inactive; Six1-Eya2 inh: -6; CCT chaperon mod: -6

How did COc1ccc2cc(C(=O)NCc3ccccc3CN3CCCC3)ccc2c1 do in these assays?
CtBP-E1A inh: 20; pAkt inh: inactive; Six1-Eya2 inh: 11; CCT chaperon mod: 2

Results for COc1cccc(C(=O)COc2ccccc2N2C(=O)C3C4C=CC(C4)C3C2=O)c1 (stereo not given) ?
CtBP-E1A inh: 12; pAkt inh: inactive; Six1-Eya2 inh: 4; CCT chaperon mod: 0

Results for CCOc1ccc(C(=O)CCC(=O)N2CCN(S(=O)(=O)c3cccc(F)c3)CC2)cc1 ?
CtBP-E1A inh: -4; pAkt inh: inactive; Six1-Eya2 inh: 5; CCT chaperon mod: -49*

What do the screens show for `CC1CC(C)CN(c2cc(N(C)CCO)c([N+](=O)[O-])c3nonc23)C1` (stereo not given)?
CtBP-E1A inh: -1; pAkt inh: inactive; Six1-Eya2 inh: 0; CCT chaperon mod: -5

How did O=C(Cc1ccc(F)cc1)Nc1nnc(-c2ccc(F)cc2)o1 do in these assays?
CtBP-E1A inh: inconclusive; pAkt inh: inactive; Six1-Eya2 inh: inconclusive; CCT chaperon mod: -3

What do the screens show for `CN1CCN(C(c2ccc(Br)cc2)c2cc(Cl)c3cccnc3c2O)CC1` (stereo not given)?
CtBP-E1A inh: -90*; pAkt inh: inactive; Six1-Eya2 inh: inconclusive; CCT chaperon mod: 0

What do the screens show for `COCCCNc1nc(=S)[nH]c2cc(OC)c(OC)cc12`?
CtBP-E1A inh: -95*; pAkt inh: inactive; Six1-Eya2 inh: -90*; CCT chaperon mod: -1

What do the screens show for `Cc1cccc(NC(=O)CSc2ccc(-c3ccccn3)nn2)c1C`?
CtBP-E1A inh: -75*; pAkt inh: inactive; Six1-Eya2 inh: -87*; CCT chaperon mod: -3

How did CCCCCCCCN1C(=O)[C@H](CC(=O)N2CCN(C(=O)C3CC3)CC2)C[C@@]2(C(=O)OC)CCCCC=C12 do in these assays?
CtBP-E1A inh: 7; pAkt inh: inactive; Six1-Eya2 inh: -1; CCT chaperon mod: -1

What do the screens show for `CCCCc1nnc(NC(=O)Cc2ccc(OC)c(S(=O)(=O)N3CCOCC3)c2)s1`?
CtBP-E1A inh: -1; pAkt inh: inactive; Six1-Eya2 inh: -1; CCT chaperon mod: 2

How did COc1cc(/C=N/NC(=O)c2ccncc2)ccc1OC(=O)c1cccc(Br)c1 do in these assays?
CtBP-E1A inh: -8; pAkt inh: inactive; Six1-Eya2 inh: -4; CCT chaperon mod: -1

What do the screens show for `CCOC(=O)C1=C(C)N2C(=C(C#N)[C@@H]1c1ccc(C(=O)OC)cc1)SC[C@@]2(O)C(C)(C)C`?
CtBP-E1A inh: 5; pAkt inh: inactive; Six1-Eya2 inh: 1; CCT chaperon mod: 1

How did Nc1nc(SCC(=O)Nc2cc(-c3ccccc3)nn2-c2ccccc2)n[nH]1 do in these assays?
CtBP-E1A inh: 15; pAkt inh: inactive; Six1-Eya2 inh: 4; CCT chaperon mod: -97*

What do the screens show for `O=C(CCn1c(=O)sc2ccccc21)NC1=NCCS1`?
CtBP-E1A inh: 1; pAkt inh: inactive; Six1-Eya2 inh: 4; CCT chaperon mod: -3

Results for Cc1cc(C(=O)NCc2cccnc2)no1 ?
CtBP-E1A inh: 12; pAkt inh: inactive; Six1-Eya2 inh: 4; CCT chaperon mod: -31*

What do the screens show for `NC(c1csc(Nc2ncccn2)n1)c1ccccc1Cl` (stereo not given)?
CtBP-E1A inh: -66*; pAkt inh: inactive; Six1-Eya2 inh: -68*; CCT chaperon mod: -5

Results for CCc1nc2ccc(C(=O)NC3CCN(Cc4ccccc4)CC3)cn2c1N(C)Cc1cc2ccccc2s1 ?
CtBP-E1A inh: -19; pAkt inh: inactive; Six1-Eya2 inh: -19; CCT chaperon mod: -1

Results for O=C(/C=C/Nc1ccc(Oc2ccccc2)cc1)c1ccco1 ?
CtBP-E1A inh: 11; pAkt inh: inactive; Six1-Eya2 inh: 6; CCT chaperon mod: 1

How did COC(=O)C(C)NC(=O)c1ccc(C(C)(C)C)cc1 (stereo not given) do in these assays?
CtBP-E1A inh: 4; pAkt inh: inactive; Six1-Eya2 inh: 1; CCT chaperon mod: 0

Results for CCN(CC)C(=O)c1sc(NC(=O)Cc2ccc(OC)cc2)c(C#N)c1C ?
CtBP-E1A inh: -1; pAkt inh: inactive; Six1-Eya2 inh: -1; CCT chaperon mod: 2

What do the screens show for `OC(COc1ccc2ccccc2c1Cl)CN1CCOCC1` (stereo not given)?
CtBP-E1A inh: -3; pAkt inh: inactive; Six1-Eya2 inh: -7; CCT chaperon mod: -32*

Results for CC(C)C[C@H]1CNC(=S)N1C[C@H]1CCCN1C[C@H](Cc1ccccc1)N1C[C@H](CC(C)C)N(CCc2ccccc2)C1=S ?
CtBP-E1A inh: -3; pAkt inh: inactive; Six1-Eya2 inh: -10; CCT chaperon mod: 1

How did COc1ccccc1CNC(=O)c1cc2sccc2n1C do in these assays?
CtBP-E1A inh: -7; pAkt inh: inactive; Six1-Eya2 inh: -13; CCT chaperon mod: 0

What do the screens show for `Cc1c(N/N=C(\C#N)C(=O)c2ccccc2)c(=O)n(-c2ccccc2)n1C`?
CtBP-E1A inh: inconclusive; pAkt inh: inactive; Six1-Eya2 inh: -86*; CCT chaperon mod: -3

What do the screens show for `Cc1ccc(-c2csc(NC(=O)c3ccccc3F)c2C(=O)O)cc1`?
pAkt inh: inactive; Six1-Eya2 inh: -70*; CCT chaperon mod: 1

How did COc1ccc(C(=O)c2c[nH]c(C(=O)NCc3cccnc3)c2)cc1 do in these assays?
CtBP-E1A inh: 13; pAkt inh: inactive; Six1-Eya2 inh: -3; CCT chaperon mod: -2

What do the screens show for `CCCC(C)c1nc(C(N)=O)c2[nH]c(=O)n(-c3ccc(OC)cc3OC)c2n1` (stereo not given)?
Six1-Eya2 inh: -9; CCT chaperon mod: -78*

How did Cn1c(=O)[nH]c(=O)c2c1nc(OC(=O)c1ccccc1)n2CC(O)COc1ccc(F)cc1 (stereo not given) do in these assays?
CtBP-E1A inh: -3; pAkt inh: inactive; Six1-Eya2 inh: -2; CCT chaperon mod: 1

Results for O=C(C(Cl)c1ccccc1)N1CCOCC1 (stereo not given) ?
CtBP-E1A inh: 3; pAkt inh: inactive; Six1-Eya2 inh: 10; CCT chaperon mod: 1

What do the screens show for `O=C(Cc1cccs1)NCc1cccnc1`?
CtBP-E1A inh: 1; pAkt inh: -93%*; Six1-Eya2 inh: -1; CCT chaperon mod: 0

How did O=C(CCSc1nc2cc(Cl)ccc2o1)N1CCOCC1 do in these assays?
CtBP-E1A inh: -6; pAkt inh: inactive; Six1-Eya2 inh: 1; CCT chaperon mod: 1

Results for CCOc1ccc(C(=O)OCCN(C)C)cc1 ?
CtBP-E1A inh: 0; pAkt inh: inactive; Six1-Eya2 inh: 2; CCT chaperon mod: -32*

What do the screens show for `COC(=O)c1cccc(/C=N/NC(N)=S)c1O`?
pAkt inh: inactive; Six1-Eya2 inh: -66*; CCT chaperon mod: 1
